Broadly, the inhibition is the share of the control response that was lost under treatment.

Structures are written as SMILES. Screen size: about 2,400 compounds; about 1,200 (50%) were called active. The set was probably picked from earlier hits. These entries were drawn from the full list. Unmarked numbers belong to inactive results. Rule as the data show it: active = inhibition above about 24%; inactive = the rest.

This is an account of results in PubChem BioAssay AID1952 (The Scripps Research Institute Molecular Screening Center, 2009).

Sequence of Neuropeptides B/W receptor type 1 (Homo sapiens) (P48145 whole entry, looked up): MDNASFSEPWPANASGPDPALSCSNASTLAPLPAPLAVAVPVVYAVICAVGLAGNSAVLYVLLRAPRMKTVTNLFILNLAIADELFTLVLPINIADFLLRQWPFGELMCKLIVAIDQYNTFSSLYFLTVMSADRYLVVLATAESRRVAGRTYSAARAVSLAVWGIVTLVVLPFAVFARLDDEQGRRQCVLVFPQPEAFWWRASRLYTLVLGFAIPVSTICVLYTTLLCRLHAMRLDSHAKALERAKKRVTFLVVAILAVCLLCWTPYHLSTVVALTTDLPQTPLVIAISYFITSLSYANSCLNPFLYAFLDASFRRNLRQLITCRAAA

This test concerns the target Neuropeptides B/W receptor type 1 (Homo sapiens) (UniProt P48145). In words: GPR7 receptor antagonists, confirmation, cell-based, fluorescence, single concentration (AID 1952).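 Also: stimulated with the GPR7 agonist NPW; 0% = agonist plus vehicle and 100% = vehicle alone without agonist.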 Conditions: GPR7-expressing cells, calcium fluorescence antagonist mode; at 4.4 µM; active compounds read high.
Consider `CCOc1ccc(-c2cc(C)[n+](CCN(CC)CC)c(-c3ccc(OCC)cc3)c2)cc1`, for which the inhibition was 41.8% (active). Take `COc1ccc(Br)cc1CNCCc1cccc(Cl)c1`: the inhibition is 32.7% (active).

`CCOC(=O)C1(Cc2ccc(Cl)cc2)CCN(C(C)CCn2cccn2)CC1` (stereo not drawn): the inhibition is 18.4%.
